Results taken from PubChem BioAssay.
Unmarked numbers belong to inactive results. The source made the active and inactive calls.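 Rule for the calls, unless noted: active = viability at or under a set limit in both replicates, limit being median viability minus 3 SD (cut at about 48% in these data, passing the limit was not always enough); inconclusive = at or under the limit in just one replicate; inactive = at or above the limit in both replicates.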

Test: H69AR cell proliferation blockers – human, duplicate replicates, primary screen (AID 580);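 note: 100% = mean luminescence of untreated wells and 0% = no signal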
Conditions: H69AR lung tumor cells viability, ATP luminescence, 72 h; at 10 µM; hits give low values

Row | Compound | viability
1 | Cc1ccc(-c2nc(N)n(C(=O)c3cccnc3)n2)cc1 | 105%
2 | COc1ccccc1N1CCN(C(=O)c2ccc3nc(-c4ccco4)c(-c4ccco4)nc3c2)CC1 | 69.6%
3 | Cc1ccc(OCC(=O)N2CCN(C(=O)CCC3CCCC3)CC2)cc1 | 86.6%
4 | O=c1c2[nH]c3cccc(Cl)c3c2ncn1CCN1CCCCC1 | 92.6%
5 | O=C(CS(=O)(=O)c1cn(Cc2ccc(Cl)cc2)c2ccccc12)N1CCOCC1 | 97%
6 | CCCC(=O)Nc1ccc(NC(=O)c2ccccc2OC)cn1 | 92.9%
7 | CC(C)CCNC(=O)C(c1ccco1)N(CC1CCCO1)C(=O)Cn1nnc2ccccc21 (stereo not given) | 94.4%
8 | Cn1cnnc1Sc1nc2c(c(=O)n(C)c(=O)n2C)n1C | 102%
9 | CC(CCc1ccccc1)NC(=O)c1ccc(Br)o1 (stereo not given) | 93.5%
10 | O=C1CC(c2ccsc2)c2cc3c(cc2N1)OCCO3 (stereo not given) | 26.9% (active)
11 | Nc1nonc1-n1nnc(C(=O)c2ccccc2)c1-c1ccccc1 | 99.4%
12 | C#CC1(O)CC(C)N(C)C(C)C1 (stereo not given) | 91.9%
13 | Cc1ccc(S(=O)(=O)CCC(=O)Nc2ccc3c(c2)OCO3)cc1 | 81.3%
14 | Cc1ccc(C)c2[nH]c(=O)c(CCNC(=O)c3ccc(Br)o3)cc12 | 89.3%
15 | O=c1c2ccccc2nc(SCc2cn3ccsc3n2)n1-c1ccc(F)cc1 | 102%
16 | Cn1c(SCC(=O)c2ccc(-c3ccccc3)cc2)nnc1-c1ccco1 | 88.1%
17 | O=C(NCCSCc1ccco1)Nc1cccc(Cl)c1 | 86.3%
18 | Cn1nnc2c(sc3nc(N4CCOCC4)c4c(c32)CCCC4)c1=O | 81.6%
19 | CCOc1cc(NC(=O)c2ccco2)c(OCC)cc1NC(=O)COc1ccccc1C | 7.87% (active)
20 | CCOc1ccc(OCC)c2sc(C)nc12 | 99.5%

Row | Compound | viability
21 | COC(=O)c1[nH]c2ccccc2c1NS(=O)(=O)c1ccc(OC)cc1OC | 84%
22 | CC(NC(=O)c1ccco1)c1ccc2c(c1)OCCO2 (stereo not given) | 96.3%
23 | CCC(C)NC(=O)CSC1=Nc2ccccc2C2=NC(CC(=O)NCc3ccccc3)C(=O)N12 (stereo not given) | 107%
24 | Cc1nnc(N(C)C(=O)c2cccnc2)s1 | 88.7%
25 | COc1ccc(N2C(=O)C3CCCN3C2c2ccc(F)cc2)cc1Cl (stereo not given) | 87.4%
26 | CCCn1c(SCC(=O)Nc2nnc(-c3ccccc3)s2)nnc1-c1ccccn1 | 102%
27 | CN(C1CCCCC1)S(=O)(=O)c1ccc(S(=O)(=O)N2CCCC2)cc1 | 78.5%
28 | O=C(CN1CCN(C2CCCCC2)CC1)Nc1ccccc1-c1ccccc1 | 84.7%
29 | COc1cccc(-n2nnc3c(=O)n(Cc4cccc(F)c4)cnc32)c1 | 99.9%
30 | Cc1ccc(-n2c(SCC3CCCCO3)nnc2-c2ccco2)cc1 (stereo not given) | 91.4%
31 | Cc1ccc(-n2nnnc2SCC(=O)N2CCc3ccccc3C2)cc1 | 82.1%
32 | CCOC(=O)c1cccc(NC(=O)C2CCN(S(=O)(=O)c3cccs3)CC2)c1 | 65%
33 | CCn1c(CSc2ncccn2)nnc1SCC(=O)N1c2ccccc2CC1C (stereo not given) | 96.3%
34 | Cc1cc(C(=O)Nc2sc3c(c2C#N)CCCCC3)cs1 | 77.1%
35 | CCN(CC)c1ccc2c(C)c(-c3ccc(N)cc3)c(=O)oc2c1 | 61.8%
36 | N#CC(C(=O)Nc1ccc(Cl)c(Cl)c1)=C1Nc2ccccc2N1 | 13.5% (active)
37 | CCn1nnnc1SCC(=O)N1CCOCC1 | 97.6%
38 | CCN(CC(=O)NCc1cccs1)C(=O)c1cc(S(=O)(=O)N2CCOCC2)ccc1C | 87.7%
39 | O=C(Nc1ccc2c(c1)OCO2)c1ccc(Br)c(S(=O)(=O)N2CCCC2)c1 | 94%
40 | COc1ccc(CNS(=O)(=O)c2ccc3oc(C(=O)O)c(C)c3c2)cc1 | 92.2%

Test: MRP1 drug-resistance reversers in H69AR cells – cell-based, doxorubicin co-treatment, pilot screen (AID 601;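 active = viability loss from added drug above about 55%, and viability with drug at most 40%, in both replicates, limit read from the data, passing the limit was not always enough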)
Conditions: H69AR cells + 2 uM doxorubicin, CellTiter-Glo, 72 h; at 10 µM; hits give high values

Row | Compound | differential viability (reversal) [%]
41 | Cc1ccc(-c2nc(N)n(C(=O)c3cccnc3)n2)cc1 | 19.1
42 | COc1ccccc1N1CCN(C(=O)c2ccc3nc(-c4ccco4)c(-c4ccco4)nc3c2)CC1 | -8.06
43 | Cc1ccc(OCC(=O)N2CCN(C(=O)CCC3CCCC3)CC2)cc1 | -13.4
44 | O=c1c2[nH]c3cccc(Cl)c3c2ncn1CCN1CCCCC1 | 4.01
45 | O=C(CS(=O)(=O)c1cn(Cc2ccc(Cl)cc2)c2ccccc12)N1CCOCC1 | 8.43
46 | CCCC(=O)Nc1ccc(NC(=O)c2ccccc2OC)cn1 | 5.96
47 | CC(C)CCNC(=O)C(c1ccco1)N(CC1CCCO1)C(=O)Cn1nnc2ccccc21 (stereo not given) | 1.64
48 | Cn1cnnc1Sc1nc2c(c(=O)n(C)c(=O)n2C)n1C | 5.7
49 | CC(CCc1ccccc1)NC(=O)c1ccc(Br)o1 (stereo not given) | 9.45
50 | O=C1CC(c2ccsc2)c2cc3c(cc2N1)OCCO3 (stereo not given) | -33.3
51 | Nc1nonc1-n1nnc(C(=O)c2ccccc2)c1-c1ccccc1 | 7.96
52 | C#CC1(O)CC(C)N(C)C(C)C1 (stereo not given) | 13.6
53 | Cc1ccc(S(=O)(=O)CCC(=O)Nc2ccc3c(c2)OCO3)cc1 | -10.8
54 | Cc1ccc(C)c2[nH]c(=O)c(CCNC(=O)c3ccc(Br)o3)cc12 | 5.93
55 | O=c1c2ccccc2nc(SCc2cn3ccsc3n2)n1-c1ccc(F)cc1 | -13.3
56 | Cn1c(SCC(=O)c2ccc(-c3ccccc3)cc2)nnc1-c1ccco1 | -2.98
57 | O=C(NCCSCc1ccco1)Nc1cccc(Cl)c1 | 2.05
58 | Cn1nnc2c(sc3nc(N4CCOCC4)c4c(c32)CCCC4)c1=O | -7.71
59 | CCOc1cc(NC(=O)c2ccco2)c(OCC)cc1NC(=O)COc1ccccc1C | -4.53
60 | CCOc1ccc(OCC)c2sc(C)nc12 | 12.4

Row | Compound | differential viability (reversal) [%]
61 | COC(=O)c1[nH]c2ccccc2c1NS(=O)(=O)c1ccc(OC)cc1OC | -15.4
62 | CC(NC(=O)c1ccco1)c1ccc2c(c1)OCCO2 (stereo not given) | 9.19
63 | CCC(C)NC(=O)CSC1=Nc2ccccc2C2=NC(CC(=O)NCc3ccccc3)C(=O)N12 (stereo not given) | 13.1
64 | Cc1nnc(N(C)C(=O)c2cccnc2)s1 | 1.22
65 | COc1ccc(N2C(=O)C3CCCN3C2c2ccc(F)cc2)cc1Cl (stereo not given) | -1.33
66 | CCCn1c(SCC(=O)Nc2nnc(-c3ccccc3)s2)nnc1-c1ccccn1 | 5.49
67 | CN(C1CCCCC1)S(=O)(=O)c1ccc(S(=O)(=O)N2CCCC2)cc1 | -19.2
68 | O=C(CN1CCN(C2CCCCC2)CC1)Nc1ccccc1-c1ccccc1 | 7.96
69 | COc1cccc(-n2nnc3c(=O)n(Cc4cccc(F)c4)cnc32)c1 | 5.36
70 | Cc1ccc(-n2c(SCC3CCCCO3)nnc2-c2ccco2)cc1 (stereo not given) | 15.5
71 | Cc1ccc(-n2nnnc2SCC(=O)N2CCc3ccccc3C2)cc1 | -8.77
72 | CCOC(=O)c1cccc(NC(=O)C2CCN(S(=O)(=O)c3cccs3)CC2)c1 | -7.91
73 | CCn1c(CSc2ncccn2)nnc1SCC(=O)N1c2ccccc2CC1C (stereo not given) | 11.9
74 | Cc1cc(C(=O)Nc2sc3c(c2C#N)CCCCC3)cs1 | -4.53
75 | CCN(CC)c1ccc2c(C)c(-c3ccc(N)cc3)c(=O)oc2c1 | -9.77
76 | N#CC(C(=O)Nc1ccc(Cl)c(Cl)c1)=C1Nc2ccccc2N1 | -10.8
77 | CCn1nnnc1SCC(=O)N1CCOCC1 | 11.3
78 | CCN(CC(=O)NCc1cccs1)C(=O)c1cc(S(=O)(=O)N2CCOCC2)ccc1C | -0.58
79 | O=C(Nc1ccc2c(c1)OCO2)c1ccc(Br)c(S(=O)(=O)N2CCCC2)c1 | 1.82
80 | COc1ccc(CNS(=O)(=O)c2ccc3oc(C(=O)O)c(C)c3c2)cc1 | 0.665
